The source of these data is PubChem BioAssay (NCI).

Test in all cases: NCI-60 one-dose screen, 48 h (100 = growth as untreated, 0 = no growth, -100 = all killed)
Holding throughout (settings): 10 µM unless noted

In assay [1] the test system is SR leukemia.
The test system of assay [2] is RPMI-8226 leukemia.
For assay [3], the system named is OVCAR-8 ovarian.
The subject of assay [4] is OVCAR-5 ovarian.
Assay [5] deals with OVCAR-4 ovarian.
The subject of assay [6] is SK-OV-3 ovarian.
In assay [7] the test system is IGROV1 ovarian.
For assay [8], the system named is OVCAR-3 ovarian.
Assay [9] concerns HS 578T breast.
For assay [10], the system named is NCI/ADR-RES ovarian.
Assay [11] concerns T-47D breast.
Assay [12] deals with BT-549 breast.
For assay [13], the system named is MDA-MB-435 melanoma.
For assay [14], the system named is SW-620 colon.
Assay [15] deals with MCF7 breast.
Assay [16] relates to HCT-116 colon.
Assay [17] has as its system HCC-2998 colon.
Assay [18] concerns KM12 colon.
Assay [19] deals with MDA-MB-468 breast.

Molecules are shown by their SMILES. Compounds without any hit were thinned out: in the full panel of roughly 83,000, 20% have a hit.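 Values shown are percent growth following 48 h exposure of cells in 96-well plates to a single concentration of compound; below 10 was considered active.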 A number with no mark means an inactive call. The source made the active and inactive calls.

Regarding `O=C1CCC(N2C(=O)c3cccc(NCCCCCC(=O)N4CCN(c5ccc6nc7c(nc6c5C(F)(F)F)C(=O)c5ncccc5C7=O)CC4)c3C2=O)C(=O)N1` (stereo not drawn), the growth was 8.9% (active) in [1]; -0.232% (active) in assay [2]; -53.3% (active) in assay [3]; -90.5% (active) in assay [4]; -83.4% (active) in [5]; -66.9% (active) in assay [6]. The growth in [7] is -75.4% (active); in assay [8], -50.4% (active); in [9] it was -11.5% (active); in assay [10], 19.6%; in assay [11] it was -41.1% (active); in assay [12], -76.8% (active). Moreover, the growth in assay [13] is -79.8% (active); in assay [14] it was -50.9% (active); in assay [15] it was -71.6% (active); in [16], -86% (active); in assay [17], -98% (active); in assay [18], -49.6% (active). In assay [19], the growth was -49.9% (active).

In the case of `Oc1cncc(-c2ccc3ncnc(N4CCc5cc(F)c(Cl)cc54)c3c2)c1`, the growth in assay [1] was 42.5%; in assay [2], 55.2%; in assay [3], 37.4%; in assay [4], 59.8%; in assay [5], 40.6%; in [6], 54.3%. The growth was 5.56% (active) in assay [7]; 58% in assay [8]; 18.1% in assay [9]; 61.9% in assay [10]; 41.9% in assay [11]; 73.1% in [12]. Also, the growth is 69.6% in [13]; 62.8% in assay [14]; 35.3% in assay [15]; 48.8% in assay [16]; 51.7% in assay [17]; 61.4% in [18]. In addition, in assay [19], the growth is 48.2%.

`CC1=C(C)C(=O)C(NCCN2CCOCC2)=C(Br)C1=O`: the growth is 55.9% in [1]; 58.6% in assay [2]; 16.3% in assay [3]; 4% (active) in assay [4]; -67.4% (active) in [5]; 87.5% in [6]. The growth in [7] is 31.4%; in assay [8], -26.9% (active); in assay [9], 60.4%; in [10] it was 86.4%; in assay [11], -58.6% (active); in [12], 87.4%. Also, the growth in [13] is -87.5% (active); in assay [14] it was 32.7%; in assay [15], 10.3%; in assay [16], -75.5% (active); in assay [17], 101%; in [18], 94.2%. Also, in assay [19], the growth is -96.2% (active).

Take `CCC1(OC(=O)c2ccccc2SSCCOC(=O)CCCCC2SCC3NC(=O)NC32)C(=O)OCc2c1cc1n(c2=O)Cc2cc3ccccc3nc2-1` (stereo not drawn): the growth is 3.84% (active) in assay [1]; 33.1% in [2]; 37.4% in assay [3]; 97% in assay [4]; 66% in assay [5]; 46.3% in assay [6]. The growth in assay [7] was 75.3%; in assay [8], 72.7%; in assay [9] it was 82.9%; in assay [10] it was 24.2%; in [11] it was 33.7%; in assay [12], 49.4%. In addition, the growth is 70.1% in assay [13]; 51.5% in [14]; 26.5% in assay [15]; 53.8% in assay [16]; 78.7% in assay [17]; 79% in assay [18]. For the same compound, the growth in assay [19] is -12.1% (active).

For `N#Cc1cc(-c2ccnc(Nc3ccc(N4CCN(C5COC5)CC4)cc3)n2)ccc1N1CCCC1`, the growth was 23% in [1]; 36.6% in [2]; 79.5% in assay [3]; 93.5% in assay [4]; 43.9% in assay [5]; 52.8% in assay [6]. The growth is 55.3% in assay [7]; 94.5% in [8]; 21.6% in assay [9]; 92.2% in [10]; 91% in assay [11]; 34.1% in [12]. Besides, the growth was 66.9% in assay [13]; 72.7% in [14]; 85.8% in assay [15]; 49% in assay [16]; 75.4% in [17]; 83.2% in assay [18]. Besides, in assay [19], the growth is 38.8%.

Take `COc1cc(C2CC(c3ccc(C(F)(F)F)cc3)=Nc3c(N)nc(N)nc3N2)ccc1Oc1nc(Nc2ccc(F)cc2)nc(N(C)C)n1` (stereo not drawn): the growth in assay [1] was -25.2% (active); in assay [2] it was 24.3%; in assay [3], 46.9%; in assay [4], 89.1%; in assay [5], 37.1%; in [6], 90.8%. For the same compound, the growth in [7] is 39.8%; in assay [8] it was 76.1%; in [9], 48.9%; in [10], 37%; in assay [11], 57.8%; in [12], 70.3%. In addition, the growth was 59.7% in [13]; 53.2% in assay [14]; 3.18% (active) in assay [15]; -16.4% (active) in assay [16]; -17.8% (active) in assay [17]; 32.6% in assay [18]. In addition, the growth in [19] was -8.26% (active).

In the case of `COc1cc(CNC(=O)C[C@H](C)CCC=C(C)C)ccc1OCc1cn(-c2ccccc2F)nn1`, the growth in assay [1] is 73.4%; in assay [2] it was 81.8%; in assay [3] it was 66.5%; in assay [4], 94.9%; in assay [5] it was 71.4%; in [6], 43.6%. Further, the growth in assay [7] is 81.9%; in [8], 105%; in [9], 39.5%; in [10] it was 54.8%; in [11], 60.6%; in [12] it was 71%. For the same compound, the growth is 100% in assay [13]; 92.7% in assay [14]; 66.9% in assay [15]; 60.2% in [16]; 101% in assay [17]; 99.3% in assay [18]. In addition, the growth in assay [19] is 57.7%.
